Screening data deposited in PubChem BioAssay by The Scripps Research Institute Molecular Screening Center.
CHRM1 agonist: activates human CHRM1 receptor | CHO-K1 hM1, Fluo-8 calcium fluorescence, agonist mode; 0% DMSO, 100% acetylcholine EC100 | AID 588814 | activation, % at 3 µM | 0.33% of 360,000 active | P11229;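 active means activation above the run's mean compound activation plus 3 SD, cut at about 16% in these data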;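 further: peak over basal fluorescence ratio within a 140 s kinetic read after compound addition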
Target sequence (P11229 whole entry, looked up): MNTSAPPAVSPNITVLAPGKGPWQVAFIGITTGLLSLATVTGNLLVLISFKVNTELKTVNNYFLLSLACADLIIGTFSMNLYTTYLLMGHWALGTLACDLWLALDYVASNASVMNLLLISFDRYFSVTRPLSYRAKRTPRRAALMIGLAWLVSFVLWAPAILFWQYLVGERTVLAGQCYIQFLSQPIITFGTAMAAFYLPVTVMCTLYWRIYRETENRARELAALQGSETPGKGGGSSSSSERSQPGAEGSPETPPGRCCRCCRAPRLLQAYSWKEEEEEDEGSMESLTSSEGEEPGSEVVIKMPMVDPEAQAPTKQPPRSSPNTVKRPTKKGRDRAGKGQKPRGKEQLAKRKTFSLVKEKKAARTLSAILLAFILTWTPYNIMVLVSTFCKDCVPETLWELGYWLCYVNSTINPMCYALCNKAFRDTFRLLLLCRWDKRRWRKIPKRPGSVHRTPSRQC
CHO-K1 Ca antag: counter-screen for M1 antagonists: effect in parental CHO-K1 cells. inhibition, % at 3 µM. ATP-induced calcium, Fluo-8 fluorescence. 0.6% of 360,000 active. AID 602250;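 active means inhibition above a per-plate cutoff, the plate's mean sample inhibition plus 3 SD, cut at about 24% in these data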;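 further: 0% = DMSO plus EC80 ATP and 100% = DMSO alone without ATP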
CHO-K1 Ca ag: M1 agonist counterscreen hit in parental CHO-K1 cells. Fluo-8 calcium fluorescence; scaled to maximal ATP response, vehicle zero. AID 602248. 0.48% of 360,000 active. activation, % at 3 µM; in the data active means activation above about 15%;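 further: untransfected CHO-K1 host cells lacking M1 receptor as counterscreen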
M1 PAM parental: M1 PAM counterscreen hit in parental CHO-K1 cells. ATP EC20, Fluo-8 calcium fluorescence; 0% at ATP EC20, 100% at ATP max. activation, % at 3 µM. 0.02% of 360,000 active;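 active means activation above the run cutoff, the mean activation of all test compounds plus 3 SD, cut at about 40% in these data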;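 further: peak over basal fluorescence ratio in a 140 s read after ATP addition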
CHRM1 antagonist: blocks human M1 muscarinic receptor. P11229. CHO-K1 hM1, Fluo-8 calcium fluorescence, ACh EC80 antagonist. inhibition, % at 3 µM. 1.3% of 360,000 active. AID 588852;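 active means percent inhibition above its own plate's cutoff, namely the mean of that plate's compound wells plus 3 SD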;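 further: peak over basal fluorescence ratio during 140 s after agonist addition; 0% = ACh EC80 plus DMSO and 100% = DMSO alone without agonist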
CHRM1 PAM: human CHRM1 positive allosteric modulation; 0.088% of 360,000 active; AID 588819; activation, % at 3 µM; CHO-K1 hM1, Fluo-8 calcium fluorescence, ACh EC20; 0% = ACh EC20, 100% = maximal ACh; in the data active means activation above about 19%, passing the limit was not always enough
Active calls of the source: *; · = not tested or not shown. Compounds with a hit are over-represented: about 2.3% of the library has one in this group of screens.

SMILES	CHRM1 agonist	CHO-K1 Ca antag	CHO-K1 Ca ag	M1 PAM parental	CHRM1 antagonist	CHRM1 PAM
O=C(c1ccc(Br)o1)N1CCN(CCc2ccncc2)CC1	-8.3	-14.2	1.3	-6.3	43.6*	-28.9
O=C(CC[C@H]1O[C@@H](n2cnc3c(NC(=O)c4ccccc4)ncnc32)[C@H](O)[C@@H]1O)N[C@@H](CO)c1ccccc1	-7.2	3.9	0.7	7.2	1.9	3.2
Cc1cccc(Nc2nc3c(c(=O)n(C)c(=O)n3C)n2CC(O)CO)c1 (stereo not drawn)	-0.4	24.6*	0.1	-7.4	9.3	-6.0
Cc1ccc(S(=O)(=O)c2c(N)n(NC(=O)c3ccccc3C)c3nc4ccccc4nc23)cc1	-4.8	-0.5	1.6	18.9	-6.5	2.9
Cc1ccc(S(=O)(=O)Nc2ccccc2F)cc1C(=O)NNC(=O)c1ccccc1O	-2.7	13.3	0.1	-4.3	-7.8	7.5
O=C(c1cn(-c2ccccc2)nc1-c1ccc(F)cc1)N1CCCCC1	-5.9	-2.8	16.9*	14.9	-5.1	4.1
O=c1cc(-c2c(O)c3ccccc3n(Cc3ccccc3)c2=O)[nH][nH]1	-5.3	8.5	16.8*	10.4	-3.3	5.5
O=C(c1cc(-c2ccc(Cl)cc2)n[nH]1)N1CCN(C(=O)c2ccco2)CC1	-1.5	-21.7	5.5	23.5	-2.8	2.3
COc1cccc(CNC(=O)[C@@H]2CCCN2C(=O)[C@H]2CCCCN2C(=O)c2ccccc2)c1	·	-13.6	0.9	11.6	·	·
O=C(NC(=S)NCCC1=CCCCC1)c1ccccc1Br	-13.7	-7.3	2.6	18.8	-2.4	-5.8
COc1ccc(C(C)=O)cc1COC(=O)CSCC(=O)Nc1ccc(C)cc1	0.1	8.1	0.7	-12.2	-15.9	4.9
Cc1cc(=O)[nH]c2sc(C(=O)N3c4ccccc4CC3C)c(N)c12 (stereo not drawn)	4.8	-13.9	2.0	15.0	-5.9	-1.0
Cc1ccccc1OCC(=O)OCC(=O)NC1CC1	-1.4	-17.3	0.7	11.4	-12.6	9.1
Cn1ccnc1C1CCCCN1Cc1nc(Cc2ccccc2F)no1 (stereo not drawn)	-6.7	-11.8	3.5	12.2	98.6*	-25.9
CCC1CCCCN1CCCNC(=O)c1ccc2c(c1)N(Cc1ccc(F)cc1)C(=O)c1ccccc1S2=O (stereo not drawn)	-6.7	-5.8	-0.5	0.1	71.1*	-21.9
CC1CCN(CC(=O)Nc2ccc(S(=O)(=O)N3CCCC(C)C3)cc2)CC1 (stereo not drawn)	-8.0	-1.6	17.7*	10.5	2.8	-7.8
O=C(Cn1ncc2c1-c1ccccc1OC2)N1CCN(Cc2ccc3c(c2)OCO3)CC1	-4.7	-2.2	2.8	-5.5	-6.7	-1.7
O=[N+]([O-])c1ccc(N/N=C2\CC3CC=CC23)c([N+](=O)[O-])c1 (stereo not drawn)	-3.8	12.0	8.9	1.9	13.9	-5.4
CCCCOc1ccc(C(O)(CCN2CCOCC2)c2ccccc2)cc1 (stereo not drawn)	-9.5	-15.9	4.0	13.7	15.3	-17.0
O=C1O[C@@H](c2ccccc2)C[C@@H](O)C(=O)CCCc2ccccc21	·	-6.6	1.0	6.3	·	·
NN1C(=O)NC(c2ccccc2)(c2ccccc2)C1=O	-0.6	-15.6	0.1	11.9	-9.8	8.5
CC1(NC(=O)CCNC(=O)c2ccc(C(C)(C)C)cc2)CCS(=O)(=O)C1 (stereo not drawn)	-2.0	-14.0	0.3	3.8	1.9	0.1
CC(=O)Nc1ccc(S(=O)(=O)N2CCN(CC(O)COc3ccc4ccccc4c3)CC2)cc1 (stereo not drawn)	0.0	4.7	12.3	-9.2	34.1*	-21.2
O=C(NCC1CCCO1)c1cc2c([nH]c3ccccc32)c(-c2cccc(Cl)c2)n1 (stereo not drawn)	-2.3	13.6	4.9	-18.8	35.3*	-23.6
COc1ccc(CCNS(=O)(=O)c2ccc3c(c2)oc(=O)n3C)cc1OC	2.5	10.0	-0.2	8.9	-17.8	17.1
SMILES	CHRM1 agonist	CHO-K1 Ca antag	CHO-K1 Ca ag	M1 PAM parental	CHRM1 antagonist	CHRM1 PAM
CCn1cc(C(=O)NC2CCCc3c2cnn3-c2cccc(C)c2C)cn1 (stereo not drawn)	3.1	25.1*	14.3	-2.1	30.6*	-8.2
Cc1ccccc1CNS(=O)(=O)c1c(C(=O)N2CCCCC2)c(C)n(C)c1C	-1.3	-17.6	0.9	18.4	-3.7	3.8
O=C(c1ccc(Cl)s1)N1CCN(C23CC4CC(CC(C4)C2)C3)CC1	-7.6	-15.1	0.2	9.7	14.0	-13.6
CCOc1ncccc1C(=O)Nc1c(C)n(C)n(-c2ccccc2)c1=O	-0.5	-1.7	0.2	17.7	-2.3	0.5
FC(F)(F)c1cccc(N2CCN(C(=S)NC3CCCC3)CC2)c1	-2.5	2.4	3.4	2.5	33.4*	-12.3
Cc1cc(NC(=O)CS(=O)(=O)c2cn(Cc3cccc(C(F)(F)F)c3)c3ccccc23)no1	18.1*	-4.6	4.2	4.0	-7.5	7.3
Cc1cccc(C(=O)OC(C)C(=O)Nc2ccc(S(=O)(=O)N3CCCC3)cc2)c1O (stereo not drawn)	-5.0	18.4	2.9	-14.7	29.2*	-16.0
Cc1ccc(-c2csc(=Nc3cccnc3)n2CCCn2ccnc2)cc1C	-10.4	-0.3	7.8	17.6	40.9*	-26.3
CC(C)(C)c1ccc(OCCNC(=O)Cc2ccc(F)cc2)cc1	0.5	26.9*	4.2	-11.9	16.5	-8.9
COc1ccc(CCn2c(C)cc(C(=O)CSc3nnnn3-c3ccccc3)c2C)cc1	-3.7	23.7*	-0.6	-7.6	6.5	-2.5
Cc1cc(C)c(C#N)c(SCc2nnc(-c3ccccc3[N+](=O)[O-])o2)n1	-6.3	18.2	7.4	-5.7	42.7*	-33.7
CN(C)C(C)(C)C#CC(O)(c1ccccc1)c1ccccc1	-5.9	-9.2	0.3	2.6	100.1*	-23.6
CCOC(=O)c1cccc(N/C=C/C(=O)c2ccc(OC)c(OC)c2)c1	-0.1	18.4	2.8	-5.2	29.0*	-11.3
CC1CCN(CCCCOc2cccc(Br)c2)CC1	-12.5	-7.4	1.2	15.2	83.5*	-26.6
CCOC(=O)N1CCN(C(=S)Nc2cccc(C)c2C)CC1	19.0*	4.7	-0.3	7.1	-9.2	0.6
O=C(c1ccccc1)c1ccc(OCC(O)CNCc2ccc(Cl)cc2)cc1 (stereo not drawn)	1.6	0.9	18.1*	8.3	1.8	1.6
CC(=O)c1ccc(C(=O)NC2CCCN(Cc3ccccc3F)C2)cc1 (stereo not drawn)	-0.8	-11.7	0.1	7.1	-12.6	8.3
COc1ccccc1C(=O)C1CCCN(Cc2cccc3nccnc23)C1 (stereo not drawn)	-4.0	-9.8	5.3	-9.6	44.7*	-19.0
COc1ccc(C2c3c(-c4cc(Cl)c(C)cc4O)n[nH]c3C(=O)N2Cc2cccnc2)cc1OC (stereo not drawn)	-6.0	1.5	0.2	12.3	79.6*	-21.3
O=C(CC[C@H]1O[C@@H](n2cnc3c(NC(=O)c4ccccc4)ncnc32)[C@H](O)[C@@H]1O)NCC(F)(F)F	-5.2	9.9	0.7	10.1	-0.9	2.9
